From PubChem BioAssay
TTR transcr act – TTR transcription activators in neuroblastoma reporter cells, primary screen, cell-based, luminescence, SH-SY5Y, TTR promoter Gaussia luciferase; 100% = recombinant luciferase protein wells; AID 1117267, 2014; activation, % at 16.7 µM; 92,000 compounds, 1.3% hits;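 active = activation above the mean of all tested compounds plus 3 SD, cut at about 9.5% in these data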;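 note: cells exposed to compounds for one day before reading; 0% = median of all test compound wells on the plate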
TTR inh HuH7 – TTR promoter reporter inhibitors in hepatoma cells, counter-screen for TTR transcription activator project, cell-based, luminescence, HuH7 hepatoma. inhibition, % at 16.7 µM. 1,100 compounds, 4% hits. AID 1117279, 2014. shares compounds with TTR transcr act. HuH7 TTR promoter-Gaussia luciferase reporter;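 active = average inhibition above the solvent-only control wells' mean plus 3 SD, cut at about 15% in these data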;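 note: 0% = cells with DMSO only and 100% = cells with inhibitor control FD; inhibitors lower well luminescence so higher value means more inhibition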
TTR up confirm – TTR transcription activators, retest, confirmation, cell-based, luminescence, SH-SY5Y, triplicate | shares compounds with TTR transcr act | SHSY5Y TTR promoter Gaussia luciferase; 100% = purified Lucia enzyme wells, no cells | activation, % at 16.7 µM | 1,100 tested, under 10 active;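 active = mean activation above a set limit taken from the earlier primary screen, cut at about 11% in these data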;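 note: 0% = DMSO-treated cells and 100% = recombinant Lucia luciferase without cells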
An asterisk follows results filed as active. The entries come from a sample that favours hits as a whole.

Results for O=C(N/N=C/C=C/c1ccccc1)c1cccnc1 ?
TTR transcr act: 2

What do the screens show for `O=C(CN1CCCC(O)C1)N1c2ccccc2Sc2ccc(C(F)(F)F)cc21` (stereo unspecified)?
TTR transcr act: -3

What do the screens show for `O=C(CCSc1ccccc1)NCC1CCCO1` (stereo unspecified)?
TTR transcr act: 15*; TTR inh HuH7: -5; TTR up confirm: 0

Results for Cc1c(C(=O)N(Cc2ccc(N(C)C)cc2)C2CCS(=O)(=O)C2)oc2ccccc12 (stereo unspecified) ?
TTR transcr act: 0

How did COC(=O)CC[C@@H](/C=C/C(=O)OC(C)(C)C)Sc1ccc(C(C)(C)C)cc1 do in these assays?
TTR transcr act: 4

Results for CCOC(=O)Cc1csc(NS(=O)(=O)c2ccc(C(F)(F)F)cc2)n1 ?
TTR transcr act: -1

How did Cc1cccc(C)c1OCc1cccc(C2Nc3ccccc3C(=O)N2Cc2ccco2)c1 (stereo unspecified) do in these assays?
TTR transcr act: -1

What do the screens show for `COc1ccc(NS(=O)(=O)c2cccc(C(=O)O)c2)cc1`?
TTR transcr act: 3

What do the screens show for `COC(C(=O)NC1CC1)c1ccccc1` (stereo unspecified)?
TTR transcr act: 2

How did COc1cc2c(cc1NC(=O)c1cc(-c3ccncc3)nc3ccccc13)oc1ccccc12 do in these assays?
TTR transcr act: 15*; TTR inh HuH7: 4; TTR up confirm: -1

How did CCc1ccccc1NC(=O)NNC(=O)CCc1ccc(OC)cc1 do in these assays?
TTR transcr act: 13*; TTR inh HuH7: -25; TTR up confirm: 2

Results for COC(=O)c1cccc(NC(=O)c2cccc([N+](=O)[O-])c2)c1 ?
TTR transcr act: -2

How did CC(=O)c1c(C)[nH]c(C(=O)Nc2ccccc2C)c1C do in these assays?
TTR transcr act: 1

Results for O=C(NCCc1ccccc1)OCc1cn(Cc2cccc(F)c2F)nn1 ?
TTR transcr act: 1

Results for Oc1ccc(Nc2ncnc3c2oc2ccccc23)cc1 ?
TTR transcr act: 0

What do the screens show for `C=CCN(CC=C)C[C@@H]1CSCCS(=O)(=O)N1`?
TTR transcr act: 0

Results for C#CCNC(=O)C[C@H]1C(=O)N(CC=C)C2=CCCC[C@@]21C(=O)OCC ?
TTR transcr act: -2

How did CCOC(=O)CN1NC2(CCCCCC2)NC1=S do in these assays?
TTR transcr act: 0

Results for CCN(CC)S(=O)(=O)c1ccc(Cc2ncc(C(F)(F)F)cc2Cl)s1 ?
TTR transcr act: 9.9*; TTR inh HuH7: -11; TTR up confirm: 0

What do the screens show for `CCCC1CCC2(CCCN2CCOC(=O)Nc2ccccc2OC)CC1` (stereo unspecified)?
TTR transcr act: 1

What do the screens show for `O=C(CCCSc1nc2ccccc2s1)NCc1ccc2c(c1)OCO2`?
TTR transcr act: 0

What do the screens show for `O=c1c2ccccc2oc2ccc(NCCCn3ccnc3)cc12`?
TTR transcr act: 1

What do the screens show for `CC1(C(=O)Nc2ccc3ccccc3c2)CCC(=O)N1C1CCN(Cc2ccccc2)CC1` (stereo unspecified)?
TTR transcr act: -1

Results for CCC(CO)Oc1cc(NCc2cc(C)cc(C)c2)c2ncn(C(C)C)c2c1 (stereo unspecified) ?
TTR transcr act: 11*; TTR inh HuH7: -23; TTR up confirm: -1

How did CCN(C(=O)c1ccc(Cl)c([N+](=O)[O-])c1)c1ccccc1 do in these assays?
TTR transcr act: 1

Results for C=C1[C@@H]2CC[C@H]3[C@]4(C)[C@@H](O)CC[C@@](C)(C(=O)OC)[C@H]4C[C@H](O)[C@]3(C2)[C@H]1O ?
TTR transcr act: -1

Results for CC12CC3(C)CC(C)(C1)CC(C(=O)NC(=S)N1CCOCC1)(C2)C3 ?
TTR transcr act: 0

What do the screens show for `COc1ccc(S[C@]2(C(=O)N3CCN(c4ncccn4)CC3)CC(=O)N(C(=O)C3CC3)[C@@H]2c2ccc(OC)cc2)cc1`?
TTR transcr act: 7

Results for COC(=O)[C@]12C[C@H](CC(=O)NCCCCc3ccccc3)C(=O)N(Cc3cccc4ccccc34)C1=C[C@H](C(C)C)O[C@@H]2C1CC1 ?
TTR transcr act: 0

Results for COC(=O)[C@]12C[C@H](CC(=O)NCc3ccc(C)o3)C(=O)N(CCc3ccc(OC)c(OC)c3)C1=C[C@H](C(C)(C)C)O[C@@H]2C ?
TTR transcr act: -1

Results for Cc1ccc(CN2CC=CS2(=O)=O)cc1 ?
TTR transcr act: 0

Results for Cc1cc(Nc2ccc3c(c2)OCCO3)c2cccc(C)c2n1 ?
TTR transcr act: 0

How did O=C1C(NC(=O)N2c3ccccc3C=Cc3ccccc32)CCCCN1Cc1ccc(Cl)cc1 (stereo unspecified) do in these assays?
TTR transcr act: -1

What do the screens show for `CCN1C(=O)[C@H]2[C@@H](c3ccc(C)cc3)N[C@]3(CCCN(CCC(C)C)C3=O)[C@H]2C1=O`?
TTR transcr act: 20*; TTR inh HuH7: -5; TTR up confirm: 0

How did CC(C)CCNC(=O)[C@H]1COC(O)([C@H](Cc2ccccc2)NC(=O)[C@@H](NC(=O)OCc2ccccc2)C(C)C)CN1C (stereo partly specified) do in these assays?
TTR transcr act: 2

What do the screens show for `Cc1ccc(C(=O)Nc2ccc(OCc3ccccc3)cc2)s1`?
TTR transcr act: 0

How did O=C(Nc1ccc2c(c1)OCO2)C1CC(=O)N(CCc2ccccc2)C1 (stereo unspecified) do in these assays?
TTR transcr act: -2

How did c1ccc2oc(-c3ccc(Nc4nc(N5CCOCC5)nc(N5CCOCC5)n4)cc3)nc2c1 do in these assays?
TTR transcr act: 10*; TTR inh HuH7: -7; TTR up confirm: 0

Results for CC1(C)O[C@@H](CC(=O)O)[C@]23CO[C@H](C(=O)[C@]4(C)C2CC[C@@]2(C)[C@H](c5ccoc5)OC(=O)C5O[C@]524)[C@@H]13 (stereo partly specified) ?
TTR transcr act: 22*; TTR inh HuH7: -2; TTR up confirm: 1

How did O=C1CCC[C@H]2C[C@H](NCc3ccccc3Cl)CC[C@]23CCCN13 do in these assays?
TTR transcr act: 0

What do the screens show for `CCn1c(C(O)c2cc(OC)c(OC)c(OC)c2)nc2ccccc21` (stereo unspecified)?
TTR transcr act: 3

How did Cc1nc(N2CCN(C(=O)C3CCCCC3)CC2)c2c3c(sc2n1)CCCC3 do in these assays?
TTR transcr act: -2

How did CC(Oc1ccccc1)C(=O)N1CCN=C1SCc1ccccc1 (stereo unspecified) do in these assays?
TTR transcr act: 12*; TTR inh HuH7: 29*; TTR up confirm: -2

Results for CC(=O)Nc1nc(-c2ccc(Cl)cc2)nc(C)c1C(C)=O ?
TTR transcr act: 36*; TTR inh HuH7: -6; TTR up confirm: 0

Results for Cc1cccnc1N=O ?
TTR transcr act: 1

Results for Cc1cccn2cc(-c3ccc(S(=O)(=O)N4CCOCC4)cc3)nc12 ?
TTR transcr act: 0

How did CC(C)CN(C(=O)c1cccc(Cl)c1)c1c(N)n(CC(C)C)c(=O)[nH]c1=O do in these assays?
TTR transcr act: 5
